Measured values published in paper PMC7862700, “An all-to-all approach to the identification of sequence-specific readers for epigenetic DNA modifications on cytosine”.

Columns and labels:
Assay in all cases: DAPPL (digital affinity profiling via proximity ligation, sequencing); 10 mM Tris-HCl pH 7.5, 50 mM NaCl, 1 mM DTT, 4% glycerol, room temperature, 30 min; GST-TFs on glutathione beads, 16-mer random dsDNA library, 0.1% formaldehyde crosslink after washing; high values mean tight binding
Details in all cases: protein: recombinant; tags: N-terminal GST; dsDNA, one strand shown
FEV = molecular target: T1, FEV (Homo sapiens, UniProt Q99581 1-238)
T1 sequence: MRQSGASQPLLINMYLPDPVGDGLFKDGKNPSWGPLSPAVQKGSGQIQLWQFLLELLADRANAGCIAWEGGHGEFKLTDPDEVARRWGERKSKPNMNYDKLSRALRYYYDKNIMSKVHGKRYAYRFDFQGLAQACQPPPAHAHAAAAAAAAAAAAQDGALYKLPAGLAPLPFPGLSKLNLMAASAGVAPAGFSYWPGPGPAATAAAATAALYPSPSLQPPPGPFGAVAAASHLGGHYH
In short: (§1)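 Binding signal is given per hexamer as its read frequency for a factor divided by its frequency in the tag-only sample. GST-fused human transcription factors were expressed in yeast, captured on glutathione beads, barcoded with DNA and pooled with that sample, then incubated with 200 nmole of a 16-mer random double-stranded DNA library in Tris/NaCl/DTT/glycerol buffer for 30 min at room temperature. The pools were then washed, crosslinked, proximity-ligated, amplified by PCR and sequenced on an Illumina NextSeq500.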

ETV5 = ETV5 (Homo sapiens, UniProt P41161 1-510)
In short: as §1

SPIC = molecular target: T2, SPIC (Homo sapiens, UniProt Q8N5J4 1-248)
T2 sequence: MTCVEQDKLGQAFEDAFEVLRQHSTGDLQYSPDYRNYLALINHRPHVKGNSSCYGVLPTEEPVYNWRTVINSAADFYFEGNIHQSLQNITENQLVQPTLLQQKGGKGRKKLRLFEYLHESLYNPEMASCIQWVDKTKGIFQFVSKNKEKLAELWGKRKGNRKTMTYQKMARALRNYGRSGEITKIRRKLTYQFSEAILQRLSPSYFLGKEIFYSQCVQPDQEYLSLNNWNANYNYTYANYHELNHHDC
In short: as §1

ELF4 = ELF4 (Homo sapiens, UniProt Q99607 1-663)
In short: as §1

ELK4 = molecular target: T3, ELK4 (Homo sapiens, UniProt P28324-2 1-405)
T3 sequence: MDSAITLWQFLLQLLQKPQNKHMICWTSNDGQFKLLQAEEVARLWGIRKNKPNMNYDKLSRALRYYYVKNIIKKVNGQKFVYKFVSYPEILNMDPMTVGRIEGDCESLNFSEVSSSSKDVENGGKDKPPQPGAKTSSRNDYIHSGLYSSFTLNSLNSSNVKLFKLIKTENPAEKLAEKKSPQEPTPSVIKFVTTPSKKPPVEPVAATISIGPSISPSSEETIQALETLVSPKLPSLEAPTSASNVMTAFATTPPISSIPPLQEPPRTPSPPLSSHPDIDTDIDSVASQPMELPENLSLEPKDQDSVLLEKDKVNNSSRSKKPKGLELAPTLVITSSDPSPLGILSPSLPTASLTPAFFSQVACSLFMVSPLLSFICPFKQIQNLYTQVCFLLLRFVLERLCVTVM
In short: as §1

ETV2 = molecular target: T4, ETV2 (Homo sapiens, UniProt O00321 1-342)
T4 sequence: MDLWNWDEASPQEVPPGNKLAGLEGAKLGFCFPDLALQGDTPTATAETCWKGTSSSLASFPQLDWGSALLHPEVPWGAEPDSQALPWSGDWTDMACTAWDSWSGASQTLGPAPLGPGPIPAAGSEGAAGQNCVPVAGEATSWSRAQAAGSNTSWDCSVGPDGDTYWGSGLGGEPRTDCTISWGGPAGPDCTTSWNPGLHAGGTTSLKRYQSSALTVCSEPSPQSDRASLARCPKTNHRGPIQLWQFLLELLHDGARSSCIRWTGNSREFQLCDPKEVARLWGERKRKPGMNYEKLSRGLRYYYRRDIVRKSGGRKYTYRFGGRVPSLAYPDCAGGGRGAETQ
In short: as §1

ELF3 = molecular target: T5, ELF3 (Homo sapiens, UniProt P78545 1-371)
T5 sequence: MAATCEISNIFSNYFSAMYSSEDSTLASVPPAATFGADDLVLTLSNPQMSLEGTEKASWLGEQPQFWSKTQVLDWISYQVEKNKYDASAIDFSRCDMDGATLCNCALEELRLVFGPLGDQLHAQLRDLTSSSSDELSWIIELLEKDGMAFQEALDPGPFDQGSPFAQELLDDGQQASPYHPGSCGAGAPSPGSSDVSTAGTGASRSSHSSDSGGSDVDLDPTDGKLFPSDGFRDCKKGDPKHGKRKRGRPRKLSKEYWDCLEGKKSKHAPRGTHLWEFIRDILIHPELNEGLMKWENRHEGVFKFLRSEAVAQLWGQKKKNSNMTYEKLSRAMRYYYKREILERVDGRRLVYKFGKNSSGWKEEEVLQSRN
In short: as §1

ETV1 = ETV1 (Homo sapiens, UniProt P50549 1-477)
In short: as §1

ERF = molecular target: T6, ERF (Homo sapiens, UniProt P50548 1-548)
T6 sequence: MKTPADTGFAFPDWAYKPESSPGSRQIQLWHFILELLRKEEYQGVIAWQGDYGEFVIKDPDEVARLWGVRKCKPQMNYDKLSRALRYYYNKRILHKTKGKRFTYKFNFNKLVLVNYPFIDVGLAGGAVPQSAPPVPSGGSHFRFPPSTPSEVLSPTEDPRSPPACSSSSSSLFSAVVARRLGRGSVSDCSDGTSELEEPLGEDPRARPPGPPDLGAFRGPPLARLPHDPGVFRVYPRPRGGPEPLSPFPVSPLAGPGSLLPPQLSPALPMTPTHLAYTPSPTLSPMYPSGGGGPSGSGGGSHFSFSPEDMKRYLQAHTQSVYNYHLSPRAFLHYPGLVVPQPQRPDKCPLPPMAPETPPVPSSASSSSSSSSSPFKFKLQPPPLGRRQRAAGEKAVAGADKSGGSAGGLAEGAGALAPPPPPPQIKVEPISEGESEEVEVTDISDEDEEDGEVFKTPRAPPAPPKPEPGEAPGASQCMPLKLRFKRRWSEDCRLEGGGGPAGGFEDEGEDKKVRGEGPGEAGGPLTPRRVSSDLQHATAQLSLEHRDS
In short: as §1

ETV3L = molecular target: T7, ETV3L (Homo sapiens, UniProt Q6ZN32 1-361)
T7 sequence: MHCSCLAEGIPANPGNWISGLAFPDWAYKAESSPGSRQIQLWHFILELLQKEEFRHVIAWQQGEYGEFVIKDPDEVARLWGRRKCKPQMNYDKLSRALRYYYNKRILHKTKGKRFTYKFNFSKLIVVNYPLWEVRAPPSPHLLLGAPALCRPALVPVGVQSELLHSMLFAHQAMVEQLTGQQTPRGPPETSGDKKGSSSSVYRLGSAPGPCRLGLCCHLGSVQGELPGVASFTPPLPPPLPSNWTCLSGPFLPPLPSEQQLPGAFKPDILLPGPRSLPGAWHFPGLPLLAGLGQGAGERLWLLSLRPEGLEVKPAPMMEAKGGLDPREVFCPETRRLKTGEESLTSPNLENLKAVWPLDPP
In short: as §1

ETS2 = molecular target: T8, ETS2 (Homo sapiens, UniProt P15036 1-469)
T8 sequence: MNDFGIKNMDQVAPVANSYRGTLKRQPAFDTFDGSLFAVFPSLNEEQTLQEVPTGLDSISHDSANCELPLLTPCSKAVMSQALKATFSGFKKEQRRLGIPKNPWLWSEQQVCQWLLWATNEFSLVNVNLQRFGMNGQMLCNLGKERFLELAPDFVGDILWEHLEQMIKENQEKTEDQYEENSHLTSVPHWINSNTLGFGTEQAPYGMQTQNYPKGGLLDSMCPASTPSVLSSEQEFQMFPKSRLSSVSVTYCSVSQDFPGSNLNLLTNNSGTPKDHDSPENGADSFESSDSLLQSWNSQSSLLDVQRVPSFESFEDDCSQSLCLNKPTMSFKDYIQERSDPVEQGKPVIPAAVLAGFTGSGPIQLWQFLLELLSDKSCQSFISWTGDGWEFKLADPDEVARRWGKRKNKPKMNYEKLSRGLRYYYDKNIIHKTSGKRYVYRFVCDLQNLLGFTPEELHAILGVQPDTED
In short: as §1

SPDEF = molecular target: T9, SPDEF (Homo sapiens, UniProt O95238 1-335)
T9 sequence: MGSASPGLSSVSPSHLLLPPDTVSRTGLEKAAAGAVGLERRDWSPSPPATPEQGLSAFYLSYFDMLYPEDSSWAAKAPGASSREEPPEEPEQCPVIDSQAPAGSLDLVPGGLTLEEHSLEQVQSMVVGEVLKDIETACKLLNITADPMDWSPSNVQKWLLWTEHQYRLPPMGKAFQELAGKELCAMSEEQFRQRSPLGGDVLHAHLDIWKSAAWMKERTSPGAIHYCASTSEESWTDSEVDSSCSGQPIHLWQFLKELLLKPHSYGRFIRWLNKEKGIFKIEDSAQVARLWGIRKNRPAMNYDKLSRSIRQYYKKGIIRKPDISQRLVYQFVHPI
In short: as §1

ETV7 = molecular target: T10, ETV7 (Homo sapiens, UniProt Q9Y603 1-341)
T10 sequence: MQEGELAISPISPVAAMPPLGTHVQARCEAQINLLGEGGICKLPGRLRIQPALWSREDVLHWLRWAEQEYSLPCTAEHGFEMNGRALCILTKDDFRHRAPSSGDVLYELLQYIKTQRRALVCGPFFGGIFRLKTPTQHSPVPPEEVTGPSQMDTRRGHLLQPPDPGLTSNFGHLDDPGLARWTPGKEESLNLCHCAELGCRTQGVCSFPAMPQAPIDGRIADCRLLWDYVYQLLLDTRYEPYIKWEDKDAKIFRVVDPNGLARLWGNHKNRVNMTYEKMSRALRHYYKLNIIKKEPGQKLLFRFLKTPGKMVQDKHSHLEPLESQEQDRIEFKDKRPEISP
In short: as §1

ELF5 = molecular target: T11, ELF5 (Homo sapiens, UniProt Q9UKW6-2 1-255)
T11 sequence: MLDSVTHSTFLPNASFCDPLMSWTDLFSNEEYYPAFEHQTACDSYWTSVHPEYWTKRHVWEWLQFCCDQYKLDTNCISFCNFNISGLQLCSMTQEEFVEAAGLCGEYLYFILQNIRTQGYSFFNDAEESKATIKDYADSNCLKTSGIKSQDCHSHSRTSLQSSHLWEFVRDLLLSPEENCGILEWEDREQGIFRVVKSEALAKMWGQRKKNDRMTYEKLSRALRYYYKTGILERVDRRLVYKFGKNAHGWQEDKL
In short: as §1

ETV3 = molecular target: T12, ETV3 (Homo sapiens, UniProt P41162-2 1-143)
T12 sequence: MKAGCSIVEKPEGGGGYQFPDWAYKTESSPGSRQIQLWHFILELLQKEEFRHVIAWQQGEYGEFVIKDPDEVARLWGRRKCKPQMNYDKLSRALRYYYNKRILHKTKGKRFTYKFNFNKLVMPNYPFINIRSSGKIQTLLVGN
In short: as §1

ETV6 = ETV6 (Homo sapiens, UniProt P41212 1-452)
In short: as §1

ELF4, sequence (Q99607 whole entry): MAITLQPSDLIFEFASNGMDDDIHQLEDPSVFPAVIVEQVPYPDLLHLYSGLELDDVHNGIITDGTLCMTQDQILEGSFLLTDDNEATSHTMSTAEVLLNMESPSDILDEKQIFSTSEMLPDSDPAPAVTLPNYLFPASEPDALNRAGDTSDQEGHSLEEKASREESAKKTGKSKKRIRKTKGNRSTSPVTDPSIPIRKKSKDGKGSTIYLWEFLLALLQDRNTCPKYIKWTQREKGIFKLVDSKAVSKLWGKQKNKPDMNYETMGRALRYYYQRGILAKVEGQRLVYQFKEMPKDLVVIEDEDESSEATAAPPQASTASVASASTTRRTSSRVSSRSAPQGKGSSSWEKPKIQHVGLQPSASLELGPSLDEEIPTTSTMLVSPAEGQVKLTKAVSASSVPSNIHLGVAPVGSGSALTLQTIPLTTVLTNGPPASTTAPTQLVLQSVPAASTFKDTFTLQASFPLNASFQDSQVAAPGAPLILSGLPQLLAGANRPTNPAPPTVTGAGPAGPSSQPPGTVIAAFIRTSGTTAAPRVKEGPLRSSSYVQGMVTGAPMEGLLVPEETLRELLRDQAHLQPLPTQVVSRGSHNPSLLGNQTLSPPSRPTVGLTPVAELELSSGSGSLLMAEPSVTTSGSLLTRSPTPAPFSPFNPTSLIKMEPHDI
ETV6, sequence (P41212 whole entry): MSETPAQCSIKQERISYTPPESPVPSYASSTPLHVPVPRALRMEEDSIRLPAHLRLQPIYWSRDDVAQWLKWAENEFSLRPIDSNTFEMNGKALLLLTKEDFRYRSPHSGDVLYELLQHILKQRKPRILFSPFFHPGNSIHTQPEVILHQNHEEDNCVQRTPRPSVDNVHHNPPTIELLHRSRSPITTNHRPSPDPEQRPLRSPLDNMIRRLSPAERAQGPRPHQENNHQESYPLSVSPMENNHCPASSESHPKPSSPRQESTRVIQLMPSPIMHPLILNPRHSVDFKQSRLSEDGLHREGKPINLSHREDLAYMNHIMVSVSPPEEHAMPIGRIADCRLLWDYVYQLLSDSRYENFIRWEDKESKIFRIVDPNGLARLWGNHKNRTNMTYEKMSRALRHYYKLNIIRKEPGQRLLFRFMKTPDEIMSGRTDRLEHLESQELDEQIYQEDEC
ETV1, sequence (P50549 whole entry): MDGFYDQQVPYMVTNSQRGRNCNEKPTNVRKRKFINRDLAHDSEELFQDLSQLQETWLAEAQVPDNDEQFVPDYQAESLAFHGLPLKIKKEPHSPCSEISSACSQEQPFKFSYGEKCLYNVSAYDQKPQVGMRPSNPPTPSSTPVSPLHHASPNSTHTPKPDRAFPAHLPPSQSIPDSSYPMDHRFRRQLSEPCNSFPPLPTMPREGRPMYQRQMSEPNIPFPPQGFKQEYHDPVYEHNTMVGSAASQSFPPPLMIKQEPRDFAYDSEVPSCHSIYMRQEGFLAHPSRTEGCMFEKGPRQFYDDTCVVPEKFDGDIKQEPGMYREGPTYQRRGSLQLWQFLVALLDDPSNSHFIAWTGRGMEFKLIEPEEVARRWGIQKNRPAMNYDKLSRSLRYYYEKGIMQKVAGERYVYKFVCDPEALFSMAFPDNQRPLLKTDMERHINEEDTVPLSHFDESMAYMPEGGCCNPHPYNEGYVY
ETV5, sequence (P41161 whole entry): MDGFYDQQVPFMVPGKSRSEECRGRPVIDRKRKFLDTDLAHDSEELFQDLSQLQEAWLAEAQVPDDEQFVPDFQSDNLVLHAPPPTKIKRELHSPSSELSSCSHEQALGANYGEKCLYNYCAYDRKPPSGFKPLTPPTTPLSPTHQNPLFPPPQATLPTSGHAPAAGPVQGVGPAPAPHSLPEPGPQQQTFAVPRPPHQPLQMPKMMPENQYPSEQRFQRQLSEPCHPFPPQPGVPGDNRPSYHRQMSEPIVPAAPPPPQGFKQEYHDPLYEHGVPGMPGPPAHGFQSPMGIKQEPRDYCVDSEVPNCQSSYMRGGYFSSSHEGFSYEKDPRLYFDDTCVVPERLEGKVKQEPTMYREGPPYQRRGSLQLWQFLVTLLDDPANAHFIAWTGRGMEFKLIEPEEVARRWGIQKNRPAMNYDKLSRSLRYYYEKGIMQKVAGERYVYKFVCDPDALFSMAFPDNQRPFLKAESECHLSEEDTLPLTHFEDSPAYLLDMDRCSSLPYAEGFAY

Row | Sequence | binding signal (FEV) | binding signal (ETV5) | binding signal (SPIC) | binding signal (ELF4) | binding signal (ELK4) | binding signal (ETV2) | binding signal (ELF3) | binding signal (ETV1) | binding signal (ERF) | binding signal (ETV3L) | binding signal (ETS2) | binding signal (SPDEF) | binding signal (ETV7) | binding signal (ELF5) | binding signal (ETV3) | binding signal (ETV6)
1 | AGTGGC | 1.43 fold enrichment (6-mer frequency, TF over GST control) | 1.24 fold enrichment (6-mer frequency, TF over GST control) | 1.16 fold enrichment (6-mer frequency, TF over GST control) | 1.19 fold enrichment (6-mer frequency, TF over GST control) | 1.24 fold enrichment (6-mer frequency, TF over GST control) | 1.18 fold enrichment (6-mer frequency, TF over GST control) | 1.36 fold enrichment (6-mer frequency, TF over GST control) | 1.16 fold enrichment (6-mer frequency, TF over GST control) | 1.27 fold enrichment (6-mer frequency, TF over GST control) | 1.15 fold enrichment (6-mer frequency, TF over GST control) | 1.22 fold enrichment (6-mer frequency, TF over GST control) | 1.1 fold enrichment (6-mer frequency, TF over GST control) | 1.11 fold enrichment (6-mer frequency, TF over GST control) | 1.22 fold enrichment (6-mer frequency, TF over GST control) | 1.27 fold enrichment (6-mer frequency, TF over GST control) | 1.27 fold enrichment (6-mer frequency, TF over GST control)
2 | TGCCAC | 1.32 fold enrichment (6-mer frequency, TF over GST control) | 1.14 fold enrichment (6-mer frequency, TF over GST control) | 1.19 fold enrichment (6-mer frequency, TF over GST control) | 1.26 fold enrichment (6-mer frequency, TF over GST control) | 1.42 fold enrichment (6-mer frequency, TF over GST control) | 1.14 fold enrichment (6-mer frequency, TF over GST control) | 1.44 fold enrichment (6-mer frequency, TF over GST control) | 1.26 fold enrichment (6-mer frequency, TF over GST control) | 1.14 fold enrichment (6-mer frequency, TF over GST control) | 1.28 fold enrichment (6-mer frequency, TF over GST control) | 1.23 fold enrichment (6-mer frequency, TF over GST control) | 1.15 fold enrichment (6-mer frequency, TF over GST control) | 1.21 fold enrichment (6-mer frequency, TF over GST control) | 1.16 fold enrichment (6-mer frequency, TF over GST control) | 1.18 fold enrichment (6-mer frequency, TF over GST control) | 1.24 fold enrichment (6-mer frequency, TF over GST control)
